Compound activity from PubChem.
SMN2 splice enh: qHTS Assay for Enhancers of SMN2 Splice Variant Expression; HEK293 SMN2-luciferase splicing reporter, luminescence, 30-36 h; Potency, µM (series often up to 46.1 µM), inactives show at the highest dose activity change, positive = activation, usual class: activators; 210,000 tested, 2.8% active; note: % of control where 0% means no effect; nearly all actives have a fitted effect of over 55% in size
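qHTS luciferase splicing reporter: luminescence rises when SMN2 exon 7 is included in transfected HEK293 cells. Compound exposure lasted 30-36 h at 37C, with 4.5 mM final sodium butyrate as control, followed by a ONE-Glo read.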
Rab9 prom act: qHTS Assay for Rab9 Promoter Activators; Huh7 Rab9 promoter-luciferase reporter, luminescence, 24 h; Potency, µM (top dose mostly 9.22 µM), for the others: at the top dose activation, negative = inhibition, actives largely listed as activators; 320,000 tested, 2.8% active; AID 485297, 2010; note: % of control where 0% means no effect; nearly all actives have a fitted effect of over 60% in size
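Stable Rab9-luc Huh7, 1500 cells/well, 2 h settle; cmpd in DMSO, 24 h, 37 °C/5% CO2; luciferase reagent 10 min RT; luminescence.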
p53 reactivator: qHTS assay for re-activators of p53 using a Luc reporter | H1299 p53-A138V BP100-luciferase reporter, luminescence, 24 h | Potency, µM (highest dose often 92.2 µM), inactives show at the top dose activity change, positive = activation, hits mostly activators | 320,000 tested, 0.063% active; note: % of control where 0% means no effect; nearly all actives have a fitted effect of over 45% in size
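p53-null H1299 cells stably carrying temperature-sensitive p53-A138V and a BP100-luciferase reporter were pinned with compounds (4-point, 1:5 series) and held 24 hrs at 37 deg C. Luminescence was read 10 min after detection reagent.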
FLuc counter: qHTS profiling assay for firefly luciferase inhibitor/activator using purifed enzyme and Km concentrations of substrates (counterscreen for miR-21 project). Potency, µM (doses to about 57.5 µM), for the others: at the top dose activity change, negative = inhibition, actives largely listed as inhibitors. 360,000 tested, 6.9% active. purified FLuc, Km substrates, luminescence inhibition;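 note: plate controls were vehicle for no effect and reference inhibitor for full effect; nearly all actives have a fitted effect of over 55% in size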
Target sequence (P08659 whole entry, looked up): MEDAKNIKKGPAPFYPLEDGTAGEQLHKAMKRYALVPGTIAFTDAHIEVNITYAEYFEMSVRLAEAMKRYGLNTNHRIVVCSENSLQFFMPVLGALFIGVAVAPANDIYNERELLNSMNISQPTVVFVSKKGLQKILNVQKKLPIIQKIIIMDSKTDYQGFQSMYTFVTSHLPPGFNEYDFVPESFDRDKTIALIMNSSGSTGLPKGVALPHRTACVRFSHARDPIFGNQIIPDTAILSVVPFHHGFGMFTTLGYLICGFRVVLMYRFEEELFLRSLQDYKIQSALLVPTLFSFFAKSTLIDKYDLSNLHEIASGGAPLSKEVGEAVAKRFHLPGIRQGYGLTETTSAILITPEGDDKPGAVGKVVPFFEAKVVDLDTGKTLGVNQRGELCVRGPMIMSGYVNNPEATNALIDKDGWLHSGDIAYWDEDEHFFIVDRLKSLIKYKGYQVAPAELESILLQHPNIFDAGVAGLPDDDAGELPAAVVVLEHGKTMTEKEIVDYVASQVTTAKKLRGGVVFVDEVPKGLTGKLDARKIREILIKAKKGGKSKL
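Biochemical qHTS of compounds, final roughly 60 µM downward over six points, against 10 nM purified firefly luciferase using Km concentrations of substrates (10 uM D-luciferin, 10 uM ATP) in Tris acetate pH 7.5 buffer; luminescence output.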
NPC1 prom act: qHTS Assay for NPC1 Promoter Activators; Huh7 NPC1 promoter luciferase reporter, 24 h; Potency, µM (highest dose often 9.22 µM), inactives show top-dose activation, usual class: activators; 320,000 tested, 2.4% active; AID 485313, 2010; note: % of control where 0% means no effect; nearly all actives have a fitted effect of over 60% in size
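Readout is luciferase luminescence, reflecting NPC1 promoter activation in stably transfected Huh7 cells after 24 h compound exposure at 37 °C in reduced-serum medium with 10% FBS.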
ELG1 genotoxic: qHTS screen for small molecules that induce genotoxicity in human embryonic kidney (HEK293T) cells expressing luciferase-tagged ELG1 | 330,000 tested, 1.3% active | Potency, µM (titrated, usually from 46 µM), for inactives: top-dose activity change, positive = activation, most hits filed as activators | HEK293T ELG1-luciferase reporter, luminescence, 16 h; note: % of control where 0% means no effect; nearly all actives have a fitted effect of over 60% in size
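Genotoxic stress is detected as increased luminescence from luciferase-tagged ELG1 in HEK293T cells, measured with ONE-Glo after a 16 hr treatment at 37 °C.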
The depositor's hits bear a star; u = inconclusive; x = no result shown; [ ] = another dose, or the depositor's remark. Rows were chosen to be rich in hits. Some 7.4% of all compounds tested hit in one or more screens of this group. Calls come from the whole dose curve; as a rule, active = well fitted curve in the direction sought with a large enough effect; inconclusive = small, poorly fitted or top-dose-only effect, or another doubt; inactive = no such curve, though single readings can be large; an effect the other way counts as inactive or inconclusive. Potency is the fitted concentration of half-maximal effect.

SMILES	SMN2 splice enh	Rab9 prom act	p53 reactivator	FLuc counter	NPC1 prom act	ELG1 genotoxic
COc1ccc(CNc2oc(-c3ccc(COc4ccc(OC)cc4)o3)nc2C#N)cc1	x	x	x	6%	x	x
c1ccn(-c2ccc(-c3ccn[nH]3)cc2)c1	u	u	u	11µM*	u	18%
COC(=O)c1sc2cccc(F)c2c1S(=O)(=O)N1CCN(c2ccccc2OC)CC1	x	x	x	-3%	x	x
O=C(Nc1nccs1)c1ccc2ccccc2c1	x	3.2µM*	6%	3µM*	3.2µM*	14%
CCOC(=O)c1ccc(NC(=O)c2cnn(-c3ccc(C)cc3C)c2C2CCN(C(=O)OC(C)(C)C)CC2)cc1	x	x	x	4%	x	x
Cc1ccn2c(=O)nc(SCC(=O)c3ccccc3)nc2c1	x	u	u	15µM*	u	u
Cc1ccc(OCC(=O)Nc2ccc3c(c2)OCO3)cc1C	x	16%	3%	24µM*	5%	8%
CCOC(=O)N1CCC(NC(=O)Cn2ncc3c4ccccc4n(C)c3c2=O)CC1	7%	12%	u	19µM*	11%	9%
Cc1ccc(Nc2c(-c3c[nH]c4ccccc34)nc3cc(C)ccn23)cc1	14µM*	x	x	-11%	x	x
COc1ccc(C2c3c(n(C)c4ccccc34)C(=O)N2CC(=O)Nc2ccccc2F)cc1 (stereo not given)	x	x	x	-7%	x	x
O=C(CNC(=O)c1ccc(Cl)cc1)NNc1c(F)c(F)cc(F)c1F	x	x	-5%	x	x	-3%
Cc1ccc(/C=C2/SC(=Nc3ccc(F)cc3)NC2=O)s1	x	0%	4%	-14%	-8%	1%
O=C(O)CN1C(=O)C(=O)N(Cc2ccc(Cl)cc2Cl)C1=O	x	-2%	4%	-3%	-4%	-5%
CCC(=O)Nc1cc(-c2cc3ccccc3oc2=O)ccc1OC	1.1µM*	0.79µM*	7%	-3%	u	u
COc1ccc(Nc2oc(-c3ccccc3)nc2C#N)cc1	u	1.6µM*	4%	u	1.8µM*	u
CC#CCCCC(=O)Nc1ccc(C(=O)O)cc1	-7%	1%	1%	-1%	0%	1%
COCCN(C(=O)CSc1nnc(-c2ccco2)n1C)c1c(N)n(CC(C)C)c(=O)[nH]c1=O	x	-8%	9%	-13%	-2%	-2%
O=C=Nc1ccc(Cl)c(Cl)c1	5%	x	x	x	x	x
c1ccc2c(c1)C(=Nc1ccc(N=C3c4ccccc4-c4ccccc43)cc1)c1ccccc1-2	12%[9.22 µM]	x	x	x	x	x
Cc1cc(C)cc(NC(=O)c2ccc3nc[nH]c3c2)c1	-4%	13%	12%	6.7µM*	11%	10%
C/C(=N\Nc1nccnc1Cl)c1ccc(O)cc1	x	15%	8%	u	17%	12%
O=C(Nc1nc(-c2ccccc2)ns1)c1ccncc1	x	28%	16%	11µM*	24%	1%
O=C(NN=C1CCCC1)c1ccccc1O	x	6%	25%	u	-1%	0%
Cc1ccc(CNC(=O)c2ccc(Cn3cc(-c4ccc(C)cc4)nc3-c3ccncc3)cc2)cc1	x	2.8µM*	x	11µM*	u	u
